The list is not random: actives were taken first. Their share in the collection is about 1.4%.
NS1 inh = qHTS Assay for Inhibitors of Influenza NS1 Protein Function | Potency, µM (titrated, usually from 46.1 µM), without a hit: at the top dose activity, positive = more growth | 0.4% of 270,000 active; calls by dose curve; note: actives are rising curves; nearly all actives have a fitted effect of over 50% in size
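Read-out: OD600 growth recovery of NS1-expressing budding yeast. Cells grown overnight at 30C in -URA glucose medium, washed, resuspended and diluted 1:100 in 2% galactose assay medium, pH 6.0. Same strain lacking NS1 served as positive control.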
Giardia FBPA inh = qHTS Assay for Inhibitors of Fructose-1,6-bisphosphate Aldolase from Giardia Lamblia | 0.71% of 290,000 active | Potency, µM (doses to about 59.6 µM), inactives show at the top dose activity, negative = inhibition, hits mostly inhibitors | AID 2451, 2010 | purified Giardia FBPA | A8B2U2; note: % is set by controls: 0 for no effect and ±100 for the full control effect; nearly all actives have a fitted effect of over 55% in size
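Giardia FBPA (40 nM reagent) was preincubated 10 min at RT with compound (up to 57.5 uM final), then substrate plus GAPDH/TPI/NAD/arsenate coupling system with diaphorase/resazurin was added; resorufin fluorescence (525/598 nm) was read after 20 min.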
SARS PLP yeast = qHTS of Yeast-based Assay for SARS-CoV PLP. S. cerevisiae expressing SARS-CoV PLpro, growth rescue. Potency, µM (doses to about 32.9 µM), inactives show top-dose activity, positive = growth rescue, usual class: activators. 0.19% of 330,000 active; calls by dose curve; note: 0% is about no effect; nearly all actives have a fitted effect of over 55% in size
AmpC inh no detg = qHTS Inhibitors of AmpC Beta-Lactamase (assay without detergent). P00811. AmpC nitrocefin hydrolysis, absorbance 480 nm, 0.0001% Triton. Potency, µM (titrated, usually from 57.1 µM), for the others: at the top dose activity change, negative = inhibition, hits mostly inhibitors. 0.52% of 330,000 active. AID 485341, 2010;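 note: plate controls were no compound for no effect and no enzyme for full effect; nearly all actives have a fitted effect of over 20% in size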
Target sequence (P00811 whole entry, looked up): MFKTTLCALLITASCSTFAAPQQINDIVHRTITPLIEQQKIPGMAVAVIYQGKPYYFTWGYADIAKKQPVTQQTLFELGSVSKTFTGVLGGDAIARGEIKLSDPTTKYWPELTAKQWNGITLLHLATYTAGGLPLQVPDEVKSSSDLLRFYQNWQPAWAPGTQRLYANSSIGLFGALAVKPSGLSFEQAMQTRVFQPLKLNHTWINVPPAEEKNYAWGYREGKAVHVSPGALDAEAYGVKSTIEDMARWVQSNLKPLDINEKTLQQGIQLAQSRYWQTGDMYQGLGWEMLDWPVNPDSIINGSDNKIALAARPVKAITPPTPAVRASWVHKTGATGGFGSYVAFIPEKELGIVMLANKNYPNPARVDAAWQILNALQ
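20 mM phosphate pH 7.0 + 0.01% (detergent screen) or 0.0001% Triton X-100; 5.3 nM AmpC reagent; cpd preinc 15 min RT; nitrocefin (800 uM stock) to start; A480 q20 s × 4 min; Activity was normalised to no-enzyme and no-compound control wells.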
AmpC inh detg = qHTS Inhibitors of AmpC Beta-Lactamase (assay with detergent); AmpC hydrolysis of nitrocefin, absorbance 480 nm, 0.01% Triton; Potency, µM (series often up to 114 µM), inactives show at the top dose activity change, negative = inhibition, usual class: inhibitors; 0.041% of 370,000 active;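 note: 0% = no-compound wells and -100% = no-enzyme wells; nearly all actives have a fitted effect of over 25% in size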
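AmpC (5.3 nM in the dispensed reagent) in 20 mM phosphate pH 7.0 with 0.01% (detergent screen) or 0.0001% Triton X-100 was preincubated with compounds for 15 min at room temperature. Nitrocefin was then added from an 800 uM solution, and hydrolysis was followed at 480 nm.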
An asterisk follows results filed as active; [ ] = dose if it differs, or a comment. Unless noted, calls come from the whole dose curve; as a rule, active = well fitted curve in the direction sought with a large enough effect; inconclusive = small, poorly fitted or top-dose-only effect, or another doubt; inactive = no such curve, though single readings can be large; an effect the other way counts as inactive or inconclusive. Potency is the fitted concentration of half-maximal effect.

How did COc1ccc(N=Cc2[nH]c3ccccc3c2O)cc1 do in these assays?
Giardia FBPA inh: 14.1µM*; SARS PLP yeast: 2.3%; AmpC inh no detg: -9.1%; AmpC inh detg: 2.2%

How did Cc1cc(C(=O)NCCCN2CCOCC2)n(-c2ccccc2)n1 do in these assays?
NS1 inh: 1.3%; Giardia FBPA inh: -0.7%; SARS PLP yeast: 0.4%; AmpC inh no detg: 39.8µM*; AmpC inh detg: inconclusive

How did Brc1cccc(Cn2c(-c3cncs3)nc3ccccc32)c1 do in these assays?
NS1 inh: -4.9%; Giardia FBPA inh: 6.5%; SARS PLP yeast: 4.1%; AmpC inh no detg: -22.8%; AmpC inh detg: -7.3%

Results for CC(=O)c1ccc(OCCCC(=O)N2CCN(S(=O)(=O)c3ccc(C)cc3C)CC2)cc1 ?
SARS PLP yeast: 2.0%; AmpC inh no detg: 88.7%; AmpC inh detg: -7.4%

What do the screens show for `CCN(CC)Cc1cc(O)c(CN(CC)CC)cc1O`?
NS1 inh: -7.4%; Giardia FBPA inh: 5.61µM*; SARS PLP yeast: -1.6%; AmpC inh no detg: -2.8%; AmpC inh detg: -1.9%

Results for Oc1ccc(CNc2ccc(C(F)(F)F)cc2Cl)c2cccnc12 ?
SARS PLP yeast: -1.5%; AmpC inh no detg: -31.3%; AmpC inh detg: -8.3%

Results for Cc1ncc(N=Nc2ccc(F)cc2)c(-c2ccc(Cl)cc2)n1 ?
NS1 inh: 10.6%; Giardia FBPA inh: 0.2%; SARS PLP yeast: 1.2%; AmpC inh no detg: 0.398µM*; AmpC inh detg: 1.2%

Results for O=C(NC(Cc1ccc(O)cc1)C(=O)O)c1ccc2c(c1)OCO2 (stereo not given) ?
SARS PLP yeast: 2.2%; AmpC inh no detg: -14.4%; AmpC inh detg: 0.4%

What do the screens show for `O=C(NNC(=O)c1cc2ccccc2cc1O)Nc1ccc(F)cc1F`?
NS1 inh: 14.1%; Giardia FBPA inh: 10.3%; SARS PLP yeast: 3.9%; AmpC inh no detg: 12.6µM*; AmpC inh detg: 2.3%

Results for COc1ccc(/C=N/NC(=O)CCOc2ccccc2C)cc1OC ?
NS1 inh: 23.6%; Giardia FBPA inh: 2.5%; SARS PLP yeast: 0.9%; AmpC inh no detg: -1.1%; AmpC inh detg: -15.4%

How did Cc1cc(C(=O)Nn2c(-c3ccc(Br)cc3)nc3ccccc3c2=O)ccc1[N+](=O)[O-] do in these assays?
NS1 inh: 17.5%; Giardia FBPA inh: 8.4%; SARS PLP yeast: -24.6%; AmpC inh no detg: 14.1µM*; AmpC inh detg: -13.4%

What do the screens show for `COc1ccc(OC)c(C(c2nnnn2CC2CCCO2)N2CCN(C3CCCC3)CC2)c1` (stereo not given)?
NS1 inh: -2.8%; Giardia FBPA inh: 4.1%; SARS PLP yeast: 3.98µM*; AmpC inh no detg: 12.7%; AmpC inh detg: -6.6%

How did Cc1ccc(C2CC(=O)Oc3cc(O)ccc32)cc1 (stereo not given) do in these assays?
NS1 inh: 0.1%; Giardia FBPA inh: 9.4%[89.2 µM]; SARS PLP yeast: 6.8%; AmpC inh no detg: 1.5%; AmpC inh detg: 0.4%

What do the screens show for `CC(=O)Nc1ccc(N=NN2CCOCC2)cc1`?
Giardia FBPA inh: -2.3%; SARS PLP yeast: 11.2µM*; AmpC inh no detg: -16.9%; AmpC inh detg: inconclusive

How did CCN1CCN(C(=O)c2cc3c(=O)n(C)c4ccccc4c3n2C)CC1 do in these assays?
NS1 inh: -10.1%; Giardia FBPA inh: -19.6%; SARS PLP yeast: -1.7%; AmpC inh no detg: 11.2µM*; AmpC inh detg: inconclusive

What do the screens show for `CSc1ccccc1NC(=S)N/N=C/c1cccn1Cc1cccc(C)c1`?
Giardia FBPA inh: 1.1%; SARS PLP yeast: 18.4%; AmpC inh no detg: -42.5%; AmpC inh detg: 1.0%

What do the screens show for `Cc1nn(C)cc1C(=O)Nc1c(C)nn(Cc2ccccc2Cl)c1C`?
NS1 inh: -2.1%; Giardia FBPA inh: -0.3%; SARS PLP yeast: 2.9%; AmpC inh no detg: -16.6%; AmpC inh detg: -10.8%

Results for C=CCN1CC(=O)N2C(c3ccccc3)c3[nH]c4ccccc4c3C[C@H]2C1=O (stereo not given in full) ?
NS1 inh: 7.2%; Giardia FBPA inh: 7.5%; SARS PLP yeast: -0.5%; AmpC inh no detg: -4.8%; AmpC inh detg: -1.8%

What do the screens show for `CC(=O)N[C@@H]1CCSC1=O`?
Giardia FBPA inh: 5.1%[21.7 µM]
